{
  "source": "PubChem BioAssay AID2284350",
  "about": "(EPA ToxCast)",
  "note": "Inconclusive results are not listed. Active and inactive are the calls of the source. The calls were made as follows: active = hit-call score of the fitted dose curve at least 0.9, where 1 is the maximum; inconclusive = response in the unintended direction; inactive = score below 0.9.",
  "data": [
    {"tested_on": "zebrafish Peroxisome Proliferator-activated Receptor alpha (PPARa), gene 563298", "test": "ATG_zfPPARa_EcoTox2: Attagene TRANS-FACTORIAL EcoTox-2 HepG2 Assay for zebrafish Peroxisome Proliferator-activated Receptor alpha (PPARa)", "experimental": "ATG_EcoTox2 is a cell-based, multiplexed assay created by modifying the existing Attagene TRANS-FACTORIAL system to include a panel of nuclear receptors from some or all the following species: human (Homo sapiens), african clawed frog (Xenopus laevis), rainbow trout (Oncorhynchus mykiss), japanese medaka (Oryzias latipes), and zebrafish (Danio rerio). The ECOTOX2-FACTORIAL format uses HepG2, a human liver cell line, with measurements taken at 24 hours after chemical dosing in a 24-well plate. ATG_zfPPARa_EcoTox2 is one of 29 assay components calculated in the ATG_EcoTox2 assay. It is designed to make measurements of mRNA induction, a form of inducible reporter, as detected with fluorescence intensity signals by Reverse transcription polymerase chain reaction (RT-PCR) and Capillary electrophoresis technology.The assay endpoint ATG_zfPPARa_EcoTox2 was analyzed in the positive analysis fitting direction relative to DMSO as the negative control and baseline of activity. Using a type of inducible reporter, measures of mRNA for gain-of-signal activity can be used to understand the reporter gene at the transcription factor-level as they relate to the gene PPARa. Furthermore, this assay endpoint can be referred to as a primary readout, because this assay has produced multiple assay endpoints where this one serves a reporter gene function. To generalize the intended target to other relatable targets, this assay endpoint is annotated to the nuclear receptor intended target family, where the subfamily is non-steroidal.\nHuman liver HepG2 cells are transiently transfected with multiple reporter transcription units (MRTUs) in 6-well plates using FuGene 6 reagent (Roche; 3 ml FuGene/1 mg DNA). The MRTU constructs are regulated by a cis-regulating element (promoter). Each RTU expresses a GAL4-UAS that regulates the transcription of a nearby target reporter gene sequence. A major difference between the CIS and TRANS system is that in CIS activities of endogenous TFs are measured, whereas the TRANS assay evaluates changes in activities of exogenous, chimeric NR-Gal4 proteins. […] At the end of 24 hour incubation, total RNA was isolated using TriZol reagent (Invitrogen). The isolated RNA is then reverse-transcribed using oligo(dT) primer and Mo-MLV reverse transcriptase (Invitrogen) with DNAse I (Ambion) treatment for 30 min. The one-tenth of the produced cDNA was amplified by PCR using Taq DNA polymerase (Invitrogen) and two reporter sequence-specific primers. The PCR products were fluorescently labeled by primer extension with 6-arboxyfluorescein (6-FAM) 5'-labeled reporter sequence-specific primer (2 min at 95 C, 20 s at 68 C and 10 min at 72 C) and these products were digested with 5U of HpaI (New England Biolabs) for 2h at 37 C. The fragments were purified using Qiaquick PCR columns (Qiagen), analyzed on an ABI 3130xL genetic analyzer (Applied Biosystems) with peak positions identified by using a set of X-rhodamine (ROX)-labeled MapMarker1000 molecular weight standards (BioVentures). The raw capillary electrophoresis data was processed using Attagraph software (Attagene).", "values": [
      {"compound": "Cc1ccc(C)c(OCCCC(C)(C)C(=O)O)c1", "AC50": "73.6 µM (active)"},
      {"compound": "Cc1cccc(Nc2cc(Cl)nc(SCC(=O)O)n2)c1C", "AC50": "8.62 µM (active)"},
      {"compound": "CC(C)OC(=O)C(C)(C)Oc1ccc(C(=O)c2ccc(Cl)cc2)cc1", "outcome": "inactive"},
      {"compound": "CN(CCOc1ccc(CC2SC(=O)NC2=O)cc1)c1ccccn1", "note": "(configuration not stated)", "outcome": "inactive"},
      {"compound": "Cc1nc(-c2ccc(C(F)(F)F)cc2)sc1C(=O)NCc1ccc(OC(C)(C)C(=O)O)cc1", "AC50": "0.0769 µM (active)"},
      {"compound": "Cc1c(C)c2c(c(C)c1O)CCC(C)(COc1ccc(CC3SC(=O)NC3=O)cc1)O2", "note": "(configuration not stated)", "outcome": "inactive"},
      {"compound": "CC(C)(Oc1ccc(C2CC2(Cl)Cl)cc1)C(=O)O", "note": "(configuration not stated)", "AC50": "71.9 µM (active)"},
      {"compound": "CC(C)(Oc1ccc(Cl)cc1)C(=O)O", "outcome": "inactive"},
      {"compound": "C=C(c1ccc(C(=O)O)cc1)c1cc2c(cc1C)C(C)(C)CCC2(C)C", "outcome": "inactive"},
      {"compound": "CC(c1cc2ccccc2s1)N(O)C(N)=O", "note": "(configuration not stated)", "outcome": "inactive"},
      {"compound": "C[C@@H]1C[C@H]2[C@@H]3CCC4=CC(=O)C=C[C@]4(C)[C@@]3(F)[C@@H](O)C[C@]2(C)[C@@]1(O)C(=O)COP(=O)(O)O", "outcome": "inactive"},
      {"compound": "CC(C)(Oc1ccc(CCNC(=O)c2ccc(Cl)cc2)cc1)C(=O)O", "AC50": "21.6 µM (active)"}
    ]}
  ]
}
